PLK1 PBD block = blocks phosphopeptide binding to human PLK1 polo-box domain. P53350. Plk1 PBD binding of FITC phosphopeptide, fluorescence polarization. Potency, µM, inactives show max response, negative = inhibition, most hits filed as inhibitors. actives 2.8% (n = 360,000). AID 720504; note: series mostly up to about 57 µM; nearly all actives have a fitted effect of over 65% in size
KAT2A inh = inhibitors of human GCN5L2 histone acetyltransferase; GCN5L2 HAT assay, ThioGlo1 CoA-SH fluorescence; Potency, µM (series often up to 58.9 µM), without a hit: top-dose activity change, negative = inhibition, actives largely listed as inhibitors; actives 0.21% (n = 390,000)
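GCN5L2 (20 nM) in 50mM HEPES pH 7.5, 0.1mM EDTA, 0.01% Tween-20 preincubated 15 min with compounds at room temperature. Reaction started with H3(1-25) 75uM, acetyl-CoA 70uM, ThioGlo1 50uM; CoA-thiol fluorescence (Ex340/Em540) read at 0 and 20 min.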
12-LOX inh = ALOX12 (human) lipoxygenase inhibition | actives 1.1% (n = 580,000) | Potency, µM (doses to about 108 µM), inactives show at the highest dose activity change, negative = inhibition, hits mostly inhibitors | AID 1671190 | P18054 | purified 12hLO, xylenol orange hydroperoxide absorbance
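Purified human 12hLO (150 nM final) in 25 mM Hepes, 0.01% Triton X-100, pH 7.0 was preincubated 15 min at room temperature with compound. Then 40 uM arachidonic acid was added, 30 min. Hydroperoxide was read by Fe-XO absorbance ratio 573/405 nm.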
VDR inh = inhibitors of human vitamin D receptor | actives 0.93% (n = 400,000) | VDR-SRC2-3 peptide fluorescence polarization, 2 h | Potency, µM, for the others: max response, negative = inhibition, usual class: inhibitors | AID 504847 | P11473
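Inhibition of the VDR/SRC2-3 peptide interaction is quantified by fluorescence polarization. Compounds (23 nl, pintool) incubate with the reagents for 2 hours at ambient room temperature.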
The depositor's hits bear a star; ? = inconclusive; · = no result shown; ! = repeats disagree; [ ] = dose if it differs, or a comment. A selection: hits, their analogues and other compounds. The true share with any hit is near 3%. Calls come from the whole dose curve; as a rule, active = well fitted curve in the direction sought with a large enough effect; inconclusive = small, poorly fitted or top-dose-only effect, or another doubt; inactive = no such curve, though single readings can be large; an effect the other way counts as inactive or inconclusive. % is set by controls: 0 for no effect and ±100 for the full control effect; potency is the fitted concentration of half-maximal effect.

SMILES	PLK1 PBD block	KAT2A inh	12-LOX inh	VDR inh
Cc1cc(CC(C)C)n(-c2nc3ccccc3c(=O)n2OCC(N)=O)n1	21µM*	-5%	12%	-15%
CC[n+]1c(/C=C2/C=C(C)CC(C)(C)C2)sc2ccc(OC)cc21	21µM*	98%	?	?
CCOc1nc(Nc2ccccc2F)nc(OCC)n1	-15%	-13%	-24%	-8%
COc1ccc(C2=CC(=O)C=CC2=O)cc1	·	13µM*	·	·
O=C(c1cnn(-c2ccccc2F)c1-n1cccc1)N1CCN(c2ccccc2)CC1	·	·	13%	·
S=C(NCc1ccco1)Nc1ccc(N2CCOCC2)cc1	27µM*	3%	4%	?
CCCSc1nc2c(c(=O)[nH]c(=O)n2C)n1CC(O)COc1ccccc1 (stereo not drawn)	-30%	-12%	?	-20%
O=C(O)Cn1c2c(c3ccccc31)CSc1ccc(Cl)cc1-2	13µM*	?	?	?
Nc1nc2c(s1)C(c1cccc(OCc3cccc(F)c3)c1)CC(=O)N2 (stereo not drawn)	·	·	3.5µM*	·
NC(N)=Nc1nc(C2COc3ccccc3O2)cs1 (stereo not drawn)	-6%	18%	-20%	-8%
CC(C)c1cc(C(=O)NC2CC2)c2cnn(C(C)C)c2n1	·	·	-7%	·
CCOC(=O)N1CCN(Cc2nc3c(c(=O)n(C)c(=O)n3C)n2CC(=O)OC)CC1	·	·	-17%	·
CC12CC3CC(C)(C1)CC(C(=O)NC(=S)N1CCCCC1)(C3)C2	-6%	-2%	25µM*	-10%
Nc1cc(=O)nc(SCC(=O)Nc2cccc(Cl)c2)n1CCc1ccccc1	·	-4%	?	5%
Cc1ccc(CNC(=O)CO/N=C/c2ccc3c(c2)OCO3)cc1	27µM*	1%	1%	-20%
CC(=O)Nc1sc(N/N=C\c2cccc(Cl)c2)nc1-c1cccs1	?	-4%	-22%	7.1µM*
COc1cccc(-n2c(COc3ccc(C)cc3)nnc2SCC(N)=O)c1	-7%	-2%	-8%	-17%
COc1cc(C2NCC(c3ccc(Cl)cc3Cl)c3c2[nH]c2ccccc32)cc(OC)c1OC (stereo not drawn)	?	-10%	28µM*	-12%
CC(=O)CCc1oc2ccc(C)cc2c1-c1ccc(C)o1	-19%	-14%	?	-22%
Oc1ccccc1C=NNC(=S)NC1CC2C=CC1C2 (stereo not drawn)	-2%	·	45µM*	·
CCOC(=O)c1cc([N+](=O)[O-])cc([N+](=O)[O-])c1Sc1ncnc2nc[nH]c12	21µM*	·	-25%	50µM*
CC1(C)CCCC(C)(C#CCN2CCN(C(c3ccccc3)c3ccccc3)CC2)O1 (stereo not drawn)	·	·	10µM*	·
O=C(c1ccc([N+](=O)[O-])cc1)N1CCSC1c1ccc(Br)cc1 (stereo not drawn)	17µM*	-15%	?	-16%
COc1ccc(C2(C(=O)c3ccccc3)C(=O)c3ccccc3C2=O)cc1	12µM*	-5%	·	?
COCCCNC(=O)c1cc2cc3cc(OC)ccc3nc2o1	21µM*	-28%	-10%	-22%
SMILES	PLK1 PBD block	KAT2A inh	12-LOX inh	VDR inh
CCCc1c(-c2cccc(Br)c2)ncn1Cc1cccc(-c2ccccc2)c1	?	·	3.5µM*	·
CC(=O)C1=C(O)C(=Cc2ccccc2)OC1=O	3%	·	14µM*	·
CC1CCN(C(=O)COc2ccc(Cl)cc2C(N)=O)CC1	·	·	33%	·
COc1cc(OC)c(C(=O)Nc2cc(C(C)(C)C)on2)cc1OC	·	·	-8%	·
Oc1ccccc1N=Cc1c(O)ccc2ccccc12	37%	-7%	-14%	-16%
Fc1cccc(-c2nn[nH]n2)c1	-6%	-4%[0.501 µM]	25µM*	13%
O=C1C(Cl)=C(Nc2ccc3cn[nH]c3c2)C(=O)c2ccccc21	13µM*	-3%	?	?
CCCc1nc(N)sc1C(=O)OCC	?	0.89µM*	176%	-6%

Screening results: PubChem BioAssay, National Center for Advancing Translational Sciences (NCATS)
